# PubChem BioAssay AID1045 (SRMLSC, 2008)
# The campaign covered roughly 1,500 compounds. About 1,400 (93%) were called active. So high a share suggests a set chosen from earlier hits. Not all results are given here. Entries with a potency or affinity are not part of this list. A number with no mark means an inactive call. No rule for the calls is given here.
# Experiment: viability of HCT116 lacking mutant beta-catenin – cell-based, human colon tumor, dose response (AID 1045)
# Settings: HCT116 beta-catenin knockout viability, CellTiter-Glo, 60 h; series mostly up to 30 µM; viability: at the top concentration
row,SMILES,viability
1,c1ccc(-c2cc3n(c2)CCc2ccccc2-3)cc1,80.8%
2,CC(C[N+](C)(C)C)OC(N)=O (stereo not given),94.6%
3,CC1CCN(CC(=O)N2c3ccccc3CCc3ccccc32)CC1,91.3%
4,O=C(CSc1nnc(-c2ccccc2Cl)o1)Oc1ccc(Br)cc1,102%
5,Cc1ccc(C(=O)Nc2ccccc2C(=O)NC(C(=O)O)C(C)C)cc1 (stereo not given),92.6%
6,CCOC(=O)Nc1ccc(C)cc1Br,97.8%
7,Cc1nn(C(=O)N2CCOCC2)c(C)c1C,93.1%
8,O=S(=O)(NCCc1csc(-c2cccnc2)n1)c1ccc2c(c1)OCCO2,97.6%
9,CCOc1ccccc1NC(=O)Cn1cnc2c(nnn2-c2cccc(OC)c2)c1=O,89.3%
10,COCCn1c(=NC(=O)CSCC(=O)Nc2cc(C)on2)sc2cc(C(=O)OC)ccc21,114%
11,CCOc1c(OC)ccc2c3c(c(=O)oc12)CCCC3,92.8%
12,CCOc1ccc(C2/C(=C(\O)c3c(C)[nH]c(C(=O)OC)c3C)C(=O)C(=O)N2CCN(C)C)cc1 (stereo not given),101%
13,COC(=O)c1cn(NC(=O)c2cc(OC)c(OC)c(OC)c2)c(=O)c2ccccc12,80%
14,Cc1[nH]nc2c1C(c1ccsc1C)C(C#N)=C(N)O2 (stereo not given),94.6%
15,CC(C)CCCCCCNC(=S)Nc1ccc(S(=O)(=O)N2CCOCC2)cc1,83.6%
16,CC(=O)c1c(C)nc(-c2ccc(Cl)cc2Cl)n1O,94.7%
17,Cc1cc(NC(=O)CSc2nc(-c3cccnc3)ccc2C#N)no1,88.9%
18,[N-]=[N+]=NC1C[C@H](n2ccc(=O)[nH]c2=O)O[C@@H]1CO (stereo not given in full),97.4%
19,COC(=O)c1cccc(N2C(=O)C(Cl)=C(N3CCOCC3)C2=O)c1,84.8%
20,CS(=O)(=O)c1nc(-c2cccs2)cc(C(F)(F)F)n1,97.9%
21,N#CC(c1ccc(Cl)nn1)c1ccc(Cl)cc1Cl (stereo not given),87%
22,CCCCN(C)C(=O)C1CCC(=O)N(c2cc(OC)c(OC)c(OC)c2)C1c1ccc(OC)cc1 (stereo not given),100%

row,SMILES,viability
1,COCCNC(=O)NC1(C(F)(F)F)Oc2ccc(Cl)cc2O1 (stereo not given),90.1%
2,O=C(NCc1ccc(F)cc1)C1C2C=CC3(CN(Cc4cccnc4)C(=O)C13)O2 (stereo not given),99.1%
3,COC(=O)c1ccc(/C=C(\C#N)C(=O)NC(C)c2ccccc2)cc1 (stereo not given),81.2%
4,COC(=O)c1ccc(Oc2nc(C(N)=O)cc(-c3ccccc3)n2)cc1,89.1%
5,CC(C)(C)c1ccc(CNc2ccc([N+](=O)[O-])cn2)cc1,87.2%
6,Cc1ccc(CNc2ccc(O)cc2)cc1,89.3%
7,CCN(CCNC(=O)Nc1ccc(Cl)cc1)c1ccccc1,99.3%
8,O=C(c1nnc(Cc2ccc(Cl)cc2)o1)N1CCc2ccccc2C1,87.9%
9,CN1CCN(c2nc(N3CCN(c4ccccc4)CC3)ncc2F)CC1,80.7%
10,CNC(=O)C1C(=S)NC(N)=C(C#N)C1c1ccccc1 (stereo not given),81.2%
11,CCC(Sc1nc2sc(C(=O)OC)c(C)c2c(=O)n1N)C(=O)N(CC)CC (stereo not given),98.7%
12,Cc1cc(NS(=O)(=O)c2ccccc2)cc(Cl)c1O,94.8%
13,O=C(NNc1nc2cc3c(cc2s1)OCO3)c1cccc(F)c1,91%
14,COc1ccc(C(=O)OC2CCN(c3ncc(C(F)(F)F)cc3Cl)CC2)cc1,92.8%
15,COc1ccc(CCN2C(=O)CN(Cc3ccccc3)CC2=O)cc1OC,86.4%
16,O=C(NCCOc1ccccc1)C(c1ccccc1)c1ccccc1,101%
17,Cc1cc2ncn(C(=O)N3CCC(C)CC3)c2cc1C,96.2%
18,COC(C)(C)[C@H](O)COc1c2ccoc2cc2oc(=O)ccc12,96.7%
19,CCOC(=O)c1[nH]c2ccc(OC)cc2c1NC(=S)N1CCN(c2ccccc2)CC1,93.1%
20,Oc1ccc(C=Nc2ccc3ncccc3c2)c(O)c1,82.3%
21,CCN(CC)S(=O)(=O)c1ccc(-c2nnc(SCc3nnc(-c4ccccc4)o3)o2)cc1,81.1%
22,CN(C)c1nn(C(=O)Nc2cccc(C(F)(F)F)c2)cc1-c1ccccc1,82.9%

row,SMILES,viability
1,O=C(Nc1cccc(C(F)(F)F)c1)C12CC3CC(CC(C3)C1)C2,91.7%
2,CCCCCn1c(Sc2ccccc2)nc2c1c(=O)[nH]c(=O)n2C,83.4%
3,CC(C(=O)NC(=O)NCc1ccccc1)N1C(=O)c2ccccc2C1=O (stereo not given),107%
4,Cc1cc(NC(=O)Cn2c(=O)n(Cc3ccccc3)c(=O)c3ccccc32)no1,83.5%
5,Cc1cc(Cl)ccc1N=c1ssnc1Cl,91.1%
6,CCN(CC)C(=O)CCCOc1ccc(Cl)cc1Cl,83%
7,O=C(Nc1cccc2ccccc12)N1CCN(Cc2ccc3c(c2)OCO3)CC1,96.3%
8,COc1ccc(C(C)=O)cc1CSc1nc2ccccc2o1,96.2%
9,CCOC(=O)C1=C(C)NC(=S)N(C(C)=O)C1c1ccc(Cl)cc1 (stereo not given),82.2%
10,Cc1cc(C)c2c(=O)n(CC(=O)N3CCC(Cc4ccccc4)CC3)sc2n1,80.1%
11,Cc1sc2c(=O)n3c(nc2c1C(=O)NCCCN1CCOCC1)CCCCC3,97.5%
12,CCCCNS(=O)(=O)c1ccc2nc(-c3cccnc3)cc(C(=O)NC3CC3)c2c1,92.2%
13,O=C(NCc1ccccn1)c1c(O)c2cccc3c2n(c1=O)CC3,97.4%
14,CNC(=S)N/N=C(\C)c1ccc(N2CCOCC2)cc1,91.4%
15,COc1cccc(OCC(=O)NN=C2c3ccccc3-c3ccccc32)c1,97%
16,O=C(CSc1ncnc2c1nnn2-c1ccc(F)cc1)NCC1CCCO1 (stereo not given),84%
17,Cc1cc(NC(=O)c2sc(Nc3cccc(C(F)(F)F)c3)nc2N)no1,88.3%
18,COc1ccc(Nc2oc(COc3ccc(Cl)cc3)nc2C#N)cc1,84.1%
19,CCCn1c(SCC(=O)c2ccc3c(c2)NC(=O)CO3)nc2ccccc21,82.9%
20,C=CCNc1nc(Nc2ccc(-c3nc4ccccc4o3)cc2)nc(N2CCOCC2)n1,93.2%
21,CCOC(=O)c1c(C2COc3ccccc3O2)csc1NC(=O)c1ccccc1 (stereo not given),87.7%
22,O=C(CCNc1cc(Cl)cc(Cl)c1)c1ccco1,87.6%

row,SMILES,viability
1,O=C(NCc1ccc2c(c1)OCO2)c1ccc2c(c1)C(=O)N(CC1CCCO1)C2=O (stereo not given),105%
2,COC(=O)COc1ccc(S(=O)(=O)NCc2ccncc2)cc1,96.7%
3,C=CCNC(=O)c1ccccc1NC(=O)c1ccccc1C,101%
4,CCOc1ccc(N(CC(=O)NC2CCCCCC2)S(=O)(=O)c2c(C)noc2C)cc1,101%
5,Nc1c(NCCN2CCOCC2)c2ccccc2oc1=O,85.6%
6,COc1cccc2cc(C(=O)N(C)C)c(=O)oc12,92.8%
7,Cc1[nH]nc2c1C(C1CC=CCC1)C(C#N)=C(N)O2 (stereo not given),96.1%
8,Cc1cc(C)c2c(=O)n(CC(=O)NCCCN3CCOCC3)sc2n1,83.9%
9,N/C(=N\c1nc(C(F)(F)F)cc(=O)[nH]1)Nc1ccc(Cl)cc1,90.8%
10,OCCn1c(C(F)(F)F)nc2ccccc21,90.5%
11,COC(=O)Nc1nc2c(s1)CCCC2,104%
12,O=C(N/N=C/c1ccc(O)c(O)c1O)/C(=C/c1ccc([N+](=O)[O-])cc1)NC(=O)c1ccccc1,81.1%
13,COc1ccc(N2CCN(C(c3cc(OC)ccc3OC)c3nnnn3CC3CCCO3)CC2)cc1 (stereo not given),89.4%
14,Cc1cccc(CS(=O)(=O)c2nnc([C@H](Cc3ccccc3)NC(=O)OC(C)(C)C)o2)c1,92.4%
15,CCCCS/C(N)=N/N=C/c1ccccc1O,97.4%
16,CC(C)c1cc(=O)oc2c3c4c(cc12)CCCN4CCC3,86.2%
17,CN1/C(=C\C(=S)NC(=O)c2ccc([N+](=O)[O-])cc2)C(C)(C)c2ccccc21,94.3%
18,O=S(=O)(c1cccc2ccccc12)N1CCSC1,96.6%
19,CCCCn1c(=NC(=O)c2ccco2)c(C(=O)OCC)cc2c(=O)n3ccccc3nc21,81.3%
20,Cc1cc(Nc2ccccc2)nn1C(=O)c1ccccc1,98.3%
21,CCCC(=O)Nc1ccc(C)c(O)c1,93.3%
22,COC(=O)c1cc(OC)c(OC)cc1NC(=O)c1ccccc1,89%

row,SMILES,viability
1,OC1(c2cccc(C(F)(F)F)c2)CCN(c2ccc(-c3ccccc3)nn2)CC1,93.7%
2,CCN(CC)c1ccc(N=Cc2ccc(N(CC)CC)cc2O)cc1,87.8%
3,CCCCNC(=O)Nc1c(C(=O)OC)[nH]c2ccc(C)cc12,81.5%
4,CN(C)S(=O)(=O)c1cccc(NC(=O)COC(=O)c2cccc(S(=O)(=O)N3CCc4ccccc4C3)c2)c1,91.7%
5,c1ccc2c(c1)CCCC2C1=NCCN1 (stereo not given),96.7%
6,O=C(Nc1cccc2ccccc12)c1onc2c1CCCC2,87.9%
7,COc1ccc(NC(=O)CCCn2c(=O)c3sccc3n(Cc3ccccc3)c2=O)cc1,90.1%
8,OC1C2CN3CCN(C2)CC1(Cc1ccccc1)C3 (stereo not given),97.8%
9,O=C(c1ccc2c(=O)n(CC3CCCO3)c(=S)[nH]c2c1)N1CCN(c2ccccc2)CC1 (stereo not given),99.5%
10,CCOC(=O)N1CCN(C(=O)c2nn(-c3ccc(C)cc3)c(=O)c3c2c2ccccc2n3C)CC1,88.9%
11,C=CCNc1nnc(SC2CC(=O)N(c3ccc(OC)cc3)C2=O)s1 (stereo not given),101%
12,Cc1c(Cl)ccc2sc(NC(=O)CN3C(=O)c4ccccc4C3=O)nc12,101%
13,COc1ccc(S(=O)(=O)CCC(=O)N(C)c2ccc(OC)cc2OC)cc1,87%
14,CCCCN1C[C@H](O)[C@@H](O)[C@H](O)[C@H]1CO,99.3%
15,O=C(COC(=O)c1c2c(nc3ccccc13)CCCC2)Nc1ccc2c(c1)OCO2,83.9%
16,O=C(COC(=O)c1cccnc1Nc1cccc(C(F)(F)F)c1)NCc1ccc2c(c1)OCO2,84.7%
17,CCOC(=O)Cn1c2ccccc2c2nc3ccccc3nc21,89.9%
18,Cc1ccc(Cn2nc(C)c(NC(=O)CSc3nc4c(c(C(F)(F)F)n3)CCc3ccccc3-4)c2C)cc1,90.2%
19,COc1ccc(CCn2c(N)c(C(=O)NCc3ccco3)c3nc4ccccc4nc32)cc1OC,81.8%
20,COc1ccccc1CN=Cc1[nH]c2ccc(Br)c(Cl)c2c1O,80.3%
21,COc1ccc(C(=O)OCC(=O)c2cc(OC)ccc2OC)c(OC)c1,88.4%
22,O=C1[C@H]2[C@H]3[C@H](O)[C@H](O)C/C(=N\OC[C@@H](O)COCc4ccco4)[C@@H]3CC[C@H]2C(=O)N1c1ccc(F)cc1F,93.9%
